PubChem BioAssay
Results filed as inconclusive are left out. For some of these results: Results with a measured potency or affinity are listed apart. Active and inactive are the calls of the source. Unless noted, no rule for the calls is given here.

Legend:
[1] = polyglutamine-triggered caspase-3 activation inhibitors, cell-based (AID 1583); conditions: polyglutamine-induced caspase-3 activation, cell assay; stronger effect = higher value;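 tested at 10 µM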
[2] = suppressors of polyQ aggregation in yeast, 75Q-TubU reporter (AID 1593); conditions: Yeast 75Q polyglutamine aggregation reporter
[3] = rescue of polyQ-huntingtin neuronal dysfunction in worms, whole organism, C. elegans mechanosensory neurons, N-terminal huntingtin (AID 1599); conditions: touch response, stronger effect = higher value
[4] = inhibitors of mitochondrial cytochrome c release, biochemical, purified mitochondria (AID 1603); conditions: stronger effect = lower value;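 also: mouse liver mitochondria challenged with calcium chloride; signal normalized to the plate average as 100%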
[5] = inhibitors of polyQ protein aggregation (AID 1604); conditions: polyglutamine-induced protein aggregation inhibition assay; stronger effect = higher value; tested at 2.5 µM
[6] = enhancers of glutamate uptake in motor neurons, MN-1 cell line (AID 1612); conditions: MN-1 motor neuron cells, stronger effect = higher value;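 also: tested at 1 µM final; 0% = mean of DMSO vehicle wells on each plate; positive means more glutamate uptake than control and negative means less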
[7] = suppressors of polyglutamine aggregation in yeast, 75Q-TubH (AID 1616); conditions: S. cerevisiae 75Q-TubH polyglutamine aggregation suppression; stronger effect = higher value
[8] = circadian clock period modulators, cell-based, LOPAC library, luminescence reporter (AID 2774); conditions: circadian reporter cells, at 7 µM, actives lie on both sides;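 also: values are relative to mean of DMSO wells on each plate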
[9] = hESC survival regulators, cell-based (AID 493140); conditions: human embryonic stem cell survival screen; stronger effect = higher value;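 also: cells exposed to compounds for four days before counting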
[10] = molecular target: ATP-dependent translocase ABCB1 (Homo sapiens) (UniProt P08183); test: MDR1 (ABCB1) efflux transporter inhibition, cell-based (AID 377; in the data active = fluorescence slope change above about 50%); conditions: MDR1-expressing cells, fluorescent substrate accumulation slope; stronger effect = higher value; concentration not given here
[11] = HepG2 cytotoxicity, primary screen, cytotoxicity control for P. falciparum antimalarial project, cell-based, ATP luminescence (AID 2303;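 active = inhibition above 50%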;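 also: 0% = DMSO wells and 100% = digitonin-killed cells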); conditions: HepG2 viability, 24-48 h, at 10 µM, stronger effect = higher value
[12] = molecular target: L-lactate dehydrogenase (Plasmodium falciparum (isolate CDC / Honduras)) (UniProt Q27743); test: PfLDH activity inhibition – cell lysate, 3D7 strain, counter-screen for P. falciparum growth inhibition project (AID 2304);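 also: 0% = vehicle and 100% = reference inhibitor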; conditions: P. falciparum 3D7 crude extract, LDH APAD/NBT absorbance; at 2 µM; stronger effect = higher value
[13] = inhibition of 3D7 malaria parasite growth – strain 3D7 (AID 2306);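 also: 0% = DMSO wells and 100% = chloroquine plus artemisinin control wells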; conditions: P. falciparum 3D7 erythrocytic growth, LDH absorbance, 72 h; at 2 µM; stronger effect = higher value

Chain of ATP-dependent translocase ABCB1 (Homo sapiens) (P08183 whole entry, looked up): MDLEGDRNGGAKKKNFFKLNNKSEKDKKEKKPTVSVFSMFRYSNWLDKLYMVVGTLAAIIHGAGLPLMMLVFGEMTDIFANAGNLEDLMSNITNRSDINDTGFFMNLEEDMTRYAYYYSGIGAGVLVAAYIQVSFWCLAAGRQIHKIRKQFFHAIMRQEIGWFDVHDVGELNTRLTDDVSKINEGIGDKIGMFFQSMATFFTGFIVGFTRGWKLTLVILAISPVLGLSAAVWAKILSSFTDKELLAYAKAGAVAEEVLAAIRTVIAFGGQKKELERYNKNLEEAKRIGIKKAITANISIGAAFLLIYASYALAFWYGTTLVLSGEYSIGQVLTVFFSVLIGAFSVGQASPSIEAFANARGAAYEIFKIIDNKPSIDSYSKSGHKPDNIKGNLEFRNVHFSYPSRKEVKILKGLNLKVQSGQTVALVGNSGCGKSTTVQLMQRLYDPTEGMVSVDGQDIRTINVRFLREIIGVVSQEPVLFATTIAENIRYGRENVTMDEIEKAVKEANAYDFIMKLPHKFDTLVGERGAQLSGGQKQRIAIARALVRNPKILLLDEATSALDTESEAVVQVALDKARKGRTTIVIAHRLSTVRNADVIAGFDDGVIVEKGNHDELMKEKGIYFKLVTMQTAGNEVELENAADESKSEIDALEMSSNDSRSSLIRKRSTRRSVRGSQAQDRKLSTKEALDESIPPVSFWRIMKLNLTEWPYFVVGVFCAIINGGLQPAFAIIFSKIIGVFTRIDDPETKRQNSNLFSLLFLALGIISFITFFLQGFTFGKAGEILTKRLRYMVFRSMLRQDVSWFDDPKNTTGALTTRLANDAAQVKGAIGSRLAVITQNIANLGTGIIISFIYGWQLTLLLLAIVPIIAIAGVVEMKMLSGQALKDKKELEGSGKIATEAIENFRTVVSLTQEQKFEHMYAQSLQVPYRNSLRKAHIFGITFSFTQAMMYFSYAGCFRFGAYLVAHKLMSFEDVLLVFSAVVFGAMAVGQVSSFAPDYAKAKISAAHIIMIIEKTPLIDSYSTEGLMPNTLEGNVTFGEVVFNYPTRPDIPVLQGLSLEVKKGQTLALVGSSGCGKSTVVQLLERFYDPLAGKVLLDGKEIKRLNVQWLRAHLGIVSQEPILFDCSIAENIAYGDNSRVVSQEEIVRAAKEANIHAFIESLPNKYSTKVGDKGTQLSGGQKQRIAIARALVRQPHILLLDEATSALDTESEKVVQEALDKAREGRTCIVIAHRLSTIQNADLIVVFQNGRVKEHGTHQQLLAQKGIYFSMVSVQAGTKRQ
Chain of L-lactate dehydrogenase (Plasmodium falciparum (isolate CDC / Honduras)) (Q27743 whole entry, looked up): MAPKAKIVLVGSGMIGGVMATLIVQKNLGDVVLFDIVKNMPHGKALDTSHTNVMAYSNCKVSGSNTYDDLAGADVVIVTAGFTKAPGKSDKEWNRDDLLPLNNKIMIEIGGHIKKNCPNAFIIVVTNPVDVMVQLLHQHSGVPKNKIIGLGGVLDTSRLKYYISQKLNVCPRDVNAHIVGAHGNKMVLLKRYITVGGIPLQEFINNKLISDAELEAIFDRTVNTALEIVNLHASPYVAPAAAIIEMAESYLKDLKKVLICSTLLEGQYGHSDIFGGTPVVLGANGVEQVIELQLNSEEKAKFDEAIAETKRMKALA

Row | Compound | inhibition [1] [%] | score [2] | rescue above control [3] | cytochrome c release ratio [4] | inhibition of aggregation [5] [%] | glutamate uptake change [6] [%] | aggregation suppression score [7] | period change [8] | survival [9] | fluorescence slope change [10] | inhibition [11] | inhibition [12] | growth inhibition [13]
1 | CC(C)(C)CC(C)(C)c1ccc(O)c(Cc2ccc(Cl)cc2Cl)c1 | 42 | -0.61 | -2.34 | 0.8 | 71.9 | -22.5 | 0.498 |  |  |  |  |  | 
2 | CSc1ccc2c(c1)C(N1CCN(C)CC1)Cc1ccccc1S2 (stereo not given) | 7.11 | 0.84 | 0 | 4.27 | 80.6 | 5.12 | 1.18 | 0.085 h (inactive) | 1.5 (inactive) |  |  |  | 
3 | CC1=CC(=O)c2ccccc2C1=O | 56.7 | -0.01 | -12.4 | 1.17 | 53.5 | -13.7 | 0.00728 |  | 2.42 (inactive) | 81.2% (active) |  |  | 
4 | CN1CCN(CCCN2c3ccccc3Sc3ccc(Cl)cc32)CC1 | 88.9 | 1.36 | 0 | 2.91 | 74.6 | 0 | 1.34 | 0.055 h (inactive) | 1.75 (inactive) | 65.3% (active) |  |  | 
5 | CN(C)CCC=C1c2ccccc2C=Cc2ccccc21 | -2.52 | 1.44 | 5.55 | 1.17 | 84.1 | -6.52 | 1.07 | 0.095 h (inactive) | 2.75 (inactive) | 73% (active) |  |  | 
6 | CCCCOc1cc(C(=O)NCCN(CC)CC)c2ccccc2n1 | -0.9 | 1.3 | -3.49 | 1.15 | 50 | -13.8 | 1.32 |  | 7.17 (inactive) |  |  |  | 
7 | NC(=NCCCCCCN=C(N)/N=C(\N)Nc1ccc(Cl)cc1)/N=C(\N)Nc1ccc(Cl)cc1 | 66.8 | 0.16 | 0 | 12.9 | 79.3 | -13.4 | 0.0711 |  | 3.17 (inactive) | 250% (active) |  |  | 
8 | COC(=O)Nc1nc2ccc(Sc3ccccc3)cc2[nH]1 | 20.4 | 0.64 | -1.52 | 0.87 | 6.35 | -41.7 | 0.129 |  | 0.833 (inactive) | 52.1% (active) |  |  | 
9 | NC(CO)C(=O)NNCc1ccc(O)c(O)c1O (stereo not given) | 5.62 | 1.68 | 7.52 | 0.53 | 89.7 | 11.3 | 1.23 | 0.075 h (inactive) | 2.42 (inactive) |  |  |  | 
10 | Oc1c(Br)cc(Br)c2cccnc12 | 46.3 | -0.06 | 10.9 | 2 | 80.3 | 4.76 | -0.0132 |  |  |  |  |  | 
11 | CC(C)COCC(CN(Cc1ccccc1)c1ccccc1)N1CCCC1 (stereo not given) | 7.56 | 1.17 | 1.23 | 0.32 | 23.6 | 12.6 | 1.08 | 0.04 h (inactive) | 5.92 (inactive) | 131% (active) |  |  | 
12 | CC1CCC(NC(=O)N(CCCl)N=O)CC1 (stereo not given) | 13.6 | 0.02 | -12.6 | 1.01 | 26.4 | -7.99 | 0.0109 |  |  | 10.9% (inactive) |  |  | 
13 | Fc1ccc(C(c2ccc(F)cc2)N2CCN(C/C=C/c3ccccc3)CC2)cc1 | 11.9 | 0.72 | 11.5 | 1.24 | 27 | 9.47 | 1.1 | -0.2 h (inactive) | 3.67 (inactive) | 70.9% (active) |  |  | 
14 | O=C(OCC(O)CO)c1ccccc1Nc1ccnc2cc(Cl)ccc12 (stereo not given) | 18.5 | 1.22 | -8.14 | 1.02 | 23.8 | 4.05 | 0.893 |  | 17.9 (inactive) | 88.6% (active) |  |  | 
15 | CCN(CC)CCOC(=O)C(c1ccccc1)C1CCCCC1 (stereo not given) | 14.6 | 1.92 | 0.94 | 1.03 | 6.35 | 1.54 | 1.17 |  | 3.67 (inactive) | 89.7% (active) |  |  | 
16 | C/C=C(/C(=C/C)c1ccc(O)cc1)c1ccc(O)cc1 | 31.3 | 0.33 | -4.61 | 4.08 | 63.2 | -21.7 | 0.184 |  | 5.92 (inactive) | 10.7% (inactive) |  |  | 
17 | CCCC(C(=O)OCCN(CC)CC)(c1ccccc1)c1ccccc1 | -4.65 | 1.32 | -2.09 | 2.6 | 77 | 0.18 | 1.25 | -0.035 h (inactive) | 3.58 (inactive) | 180% (active) |  |  | 
18 | CC(=O)OC/C=C(C)/C=C/C=C(C)/C=C/C1=C(C)CCCC1(C)C | -4.49 | 1.02 | 0.33 | 1.12 | 85.2 | -12.9 | 0.917 |  |  |  |  |  | 
19 | Oc1ccc(Cl)cc1Cc1cc(Cl)ccc1O | 7.6 | -0.49 | 0 | 0.36 | 29.6 | -22.2 | -0.099 |  |  |  |  |  | 
20 | CN(C)CCCN1c2ccccc2Sc2ccccc21 | -14.3 | 1.56 | 23.4 | 1.27 | 23.9 | 20.4 | 1.03 | -0.355 h (inactive) | 1.08 (inactive) |  |  |  | 
21 | CCCCC(CC)CN1CN(CC(CC)CCCC)CC(C)(N)C1 (stereo not given) | 22.5 | 0.11 | 0 | 0.41 | 1.83 | 2.82 | 0.306 |  | 6.83 (inactive) | 61.9% (active) |  |  | 
22 | CN(Cc1cnc2nc(N)nc(N)c2n1)c1ccc(C(=O)N[C@@H](CCC(=O)O)C(=O)O)cc1 | 25.6 | 0.69 | -10.9 | 1.08 | 74.6 | 10.9 | 0.131 | 0.835 h (inactive) | 39.6 (inactive) |  | -2% (inactive) | 1% (inactive) | 91% (active)
23 | CN(C)CCCN1c2ccccc2Sc2ccc(C(F)(F)F)cc21 | 30.2 | 1.13 | 19.8 | 0.7 | 76 | 10.7 | 1.05 | -0.13 h (inactive) | 5.42 (inactive) |  |  |  | 
